Assay results reported in PubChem BioAssay AID1159580 (chemical genetic matrix, 2015).
Hit rate of the full screen: of about 5,500 compounds, about 2,000 (36%) were called active. Not shown: some 18% with an inconclusive outcome. Rule as the data show it: active = normalized growth mostly below about 0.91 (no sharp cut-off); inconclusive = no clear call, values can overlap the other calls; inactive = mostly above about 0.92. The list shows a part of the results.

Test: chemical genetic growth profiling, strain panel (AID 1159580);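 also: tested at 20 µM; growth read once vehicle control cultures reached saturation at 30 °C; 1 = growth at the plate median or of vehicle wells; lower values mean less growth of the strain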
Details: growth OD

Measured: normalized growth

Oc1ccc2c3c1OC1[C@@H](O)CC[C@@]4(O)[C@@H](C2)N(CC2CCC2)CC[C@]314 (some centres not stated)
inactive: S. cerevisiae deletion strains, locus YJR075W, strain HOC1, stronger effect = lower value 1.03 | S. cerevisiae deletion strains, locus YKL009W, strain mrt4, stronger effect = lower value 1 | S. cerevisiae deletion strains, locus YKL068W, stronger effect = lower value 1.01 | S. cerevisiae deletion strains, locus YKL085W, strain MDH1 (second series), stronger effect = lower value 1 | S. cerevisiae deletion strains, locus YKL085W, strain MDH1, stronger effect = lower value 1 | S. cerevisiae deletion strains, locus YKL160W, strain elf1, stronger effect = lower value 0.992 | S. cerevisiae deletion strains, locus YKL190W, strain CNB1, stronger effect = lower value 1.01 | S. cerevisiae deletion strains, locus YKR001C, strain vps1, stronger effect = lower value 1.01 | S. cerevisiae deletion strains, locus YKR026C, strain gcn3, stronger effect = lower value 0.952 | S. cerevisiae deletion strains, locus YKR091W, strain srl3, stronger effect = lower value 0.992 | S. cerevisiae deletion strains, locus YLL001W, strain dnm1, stronger effect = lower value 0.978 | S. cerevisiae deletion strains, locus YLL026W, stronger effect = lower value 0.999 | S. cerevisiae deletion strains, locus YLL041C, strain sdh2, stronger effect = lower value 0.993 | S. cerevisiae deletion strains, locus YLR027C, strain aat2, stronger effect = lower value 1 | S. cerevisiae deletion strains, locus YLR039C, strain RIC1, stronger effect = lower value 1.04 | S. cerevisiae deletion strains, locus YLR058C, strain SHM2, stronger effect = lower value 1.02 | S. cerevisiae deletion strains, locus YLR102C, strain apc9, stronger effect = lower value 1.01 | S. cerevisiae deletion strains, locus YLR113W, strain HOG1, stronger effect = lower value 0.971 | S. cerevisiae deletion strains, locus YLR221C, strain rsa3, stronger effect = lower value 1.02 | S. cerevisiae deletion strains, locus YLR258W, strain gsy2, stronger effect = lower value 1.01 | S. cerevisiae deletion strains, locus YLR262C, strain YPT6 (second series), stronger effect = lower value 0.986 | S. cerevisiae deletion strains, locus YLR262C, strain YPT6, stronger effect = lower value 1.01 | S. cerevisiae deletion strains, locus YLR268W, strain sec22, stronger effect = lower value 1.06 | S. cerevisiae deletion strains, locus YLR320W, strain mms22, stronger effect = lower value 1.01 | S. cerevisiae deletion strains, locus YLR330W, strain CHS5, stronger effect = lower value 1.01 | S. cerevisiae deletion strains, locus YLR342W, strain FKS1 (second series), stronger effect = lower value 1.01 | S. cerevisiae deletion strains, locus YLR342W, strain FKS1, stronger effect = lower value 1 | S. cerevisiae deletion strains, locus YLR357W, strain rsc2, stronger effect = lower value 0.967 | S. cerevisiae deletion strains, locus YLR370C, strain arc18, stronger effect = lower value 0.989 | S. cerevisiae deletion strains, locus YLR371W, strain rom2, stronger effect = lower value 1.02 | S. cerevisiae deletion strains, locus YLR384C, strain iki3, stronger effect = lower value 0.991 | S. cerevisiae deletion strains, locus YLR418C, strain cdc73, stronger effect = lower value 1.03 | S. cerevisiae deletion strains, locus YML016C, strain PPZ1, stronger effect = lower value 1.01 | S. cerevisiae deletion strains, locus YML032C, strain rad52, stronger effect = lower value 1.03 | S. cerevisiae deletion strains, locus YML120C, strain ndi1, stronger effect = lower value 1 | S. cerevisiae deletion strains, locus YML124C, strain tub3, stronger effect = lower value 1.01 | S. cerevisiae deletion strains, locus YMR058W, strain fet3, stronger effect = lower value 1.02 | S. cerevisiae deletion strains, locus YMR078C, strain ctf18, stronger effect = lower value 1.02 | S. cerevisiae deletion strains, locus YMR125W, strain sto1, stronger effect = lower value 0.982 | S. cerevisiae deletion strains, locus YMR129W, stronger effect = lower value 1 | S. cerevisiae deletion strains, locus YMR205C, strain PFK2, stronger effect = lower value 0.993 | S. cerevisiae deletion strains, locus YMR223W, strain ubp8, stronger effect = lower value 1.01 | S. cerevisiae deletion strains, locus YMR231W, strain pep5, stronger effect = lower value 1 | S. cerevisiae deletion strains, locus YMR263W, strain SAP30, stronger effect = lower value 1.02 | S. cerevisiae deletion strains, locus YMR307W, strain GAS1, stronger effect = lower value 1.04 | S. cerevisiae deletion strains, locus YNL067W, strain RPL9B, stronger effect = lower value 1.03 | S. cerevisiae deletion strains, locus YNL071W, strain lat1, stronger effect = lower value 1 | S. cerevisiae deletion strains, locus YNL128W, strain TEP1, stronger effect = lower value 1.03 | S. cerevisiae deletion strains, locus YNL153C, strain GIM3, stronger effect = lower value 1.03 | S. cerevisiae deletion strains, locus YNL183C, strain NPR1, stronger effect = lower value 0.914 | S. cerevisiae deletion strains, locus YNL209W, strain ssb2, stronger effect = lower value 1.01 | S. cerevisiae deletion strains, locus YNL233W, strain BNI4, stronger effect = lower value 1.02 | S. cerevisiae deletion strains, locus YNL248C, strain rpa49, stronger effect = lower value 0.92 | S. cerevisiae deletion strains, locus YNL250W, strain rad50, stronger effect = lower value 1.01 | S. cerevisiae deletion strains, locus YNL271C, strain bni1, stronger effect = lower value 1.01 | S. cerevisiae deletion strains, locus YNL298W, strain CLA4, stronger effect = lower value 1.01 | S. cerevisiae deletion strains, locus YNL307C, strain MCK1, stronger effect = lower value 1.01 | S. cerevisiae deletion strains, locus YNL322C, strain KRE1 (second series), stronger effect = lower value 0.999 | S. cerevisiae deletion strains, locus YNL322C, strain KRE1, stronger effect = lower value 1.01 | S. cerevisiae deletion strains, locus YNR049C, strain mso1, stronger effect = lower value 0.988 | S. cerevisiae deletion strains, locus YNR052C, strain pop2, stronger effect = lower value 1.01 | S. cerevisiae deletion strains, locus YOL006C, strain TOP1, stronger effect = lower value 1.04 | S. cerevisiae deletion strains, locus YOL012C, strain htz1 0.773 | S. cerevisiae deletion strains, locus YOL147C, strain pex11, stronger effect = lower value 1.01 | S. cerevisiae deletion strains, locus YOR001W, strain rrp6, stronger effect = lower value 0.997 | S. cerevisiae deletion strains, locus YOR061W, strain CKA2, stronger effect = lower value 1.01 | S. cerevisiae deletion strains, locus YOR069W, strain VPS5, stronger effect = lower value 1.01 | S. cerevisiae deletion strains, locus YOR070C, strain gyp1, stronger effect = lower value 1 | S. cerevisiae deletion strains, locus YOR080W, strain dia2, stronger effect = lower value 0.988 | S. cerevisiae deletion strains, locus YOR083W, strain WHI5, stronger effect = lower value 0.987 | S. cerevisiae deletion strains, locus YOR106W, strain vam3, stronger effect = lower value 0.993 | S. cerevisiae deletion strains, locus YOR136W, strain idh2, stronger effect = lower value 1.02 | S. cerevisiae deletion strains, locus YOR144C, strain elg1, stronger effect = lower value 1.01 | S. cerevisiae deletion strains, locus YOR184W, strain ser1, stronger effect = lower value 1.01 | S. cerevisiae deletion strains, locus YOR231W, strain MKK1, stronger effect = lower value 0.96 | S. cerevisiae deletion strains, locus YOR265W, strain rbl2, stronger effect = lower value 1 | S. cerevisiae deletion strains, locus YOR270C, strain vph1, stronger effect = lower value 0.997 | S. cerevisiae deletion strains, locus YOR290C, strain snf2, stronger effect = lower value 1.02 | S. cerevisiae deletion strains, locus YOR316C, strain cot1, stronger effect = lower value 1.02 | S. cerevisiae deletion strains, locus YPL051W, strain arl3, stronger effect = lower value 1.01 | S. cerevisiae deletion strains, locus YPL055C, strain LGE1, stronger effect = lower value 1.05 | S. cerevisiae deletion strains, locus YPL078C, strain atp4, stronger effect = lower value 0.984 | S. cerevisiae deletion strains, locus YPL106C, strain sse1, stronger effect = lower value 1.01 | S. cerevisiae deletion strains, locus YPL240C, strain hsp82, stronger effect = lower value 0.997 | S. cerevisiae deletion strains, locus YPL241C, strain CIN2, stronger effect = lower value 1.01 | S. cerevisiae deletion strains, locus YPL256C, strain CLN2, stronger effect = lower value 0.972 | S. cerevisiae deletion strains, locus YPR119W, strain clb2, stronger effect = lower value 1.01 | S. cerevisiae deletion strains, locus YPR141C, strain kar3, stronger effect = lower value 1.02 | S. cerevisiae deletion strains, locus YPR163C, strain tif3, stronger effect = lower value 1.01 | S. cerevisiae deletion strains, locus YPR167C, strain met16, stronger effect = lower value 1.02 | S. cerevisiae deletion strains, strain wtn01, stronger effect = lower value 1.02 | S. cerevisiae strains, strain wild type, stronger effect = lower value 1.02
